Measured values reported in the supplement of paper PMC6089552.
Where “and” joins values, the source holds several entries; their conditions need not be identical. Equal entries are not always repeated. The whole screen tested about 3,200 compounds, of which about 300 (9.4%) showed activity. This excerpt belongs to a sample that is enriched for actives. A number with no mark means an inactive call.

Test system: A673/TR/shEF
Assay: cell viability (LOESS-normalised, relative to median of negative controls) (log2 ratio); higher = more viable cells (less compound effect), active = hit call of the paper (over 3 MAD below the median)
Settings: treatment time: 72 h
Summary of the method: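 A673/TR/shEF Ewing sarcoma cells were plated at 1,500 per well in 384-well plates and cultured with or without doxycycline, added 24 h before compounds, to induce EWS-FLI1 shRNA knockdown. Library compounds at two or more concentrations, alongside DMSO controls, were applied for three days. Cell viability was measured by CellTiter-Glo luminescence on an Envision reader. Readings were LOESS-corrected per plate, divided by the median of negative controls and log2-transformed, and hits were wells lying at least three median absolute deviations from the median of all screened wells.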

[1] = 0.25 µM, library screen: screen1, EWS-FLI1 expression: high (no doxycycline)
[2] = 0.25 µM, library screen: screen1, EWS-FLI1 expression: low (doxycycline-induced shRNA knockdown)
[3] = 2.5 µM, library screen: screen1, EWS-FLI1 expression: high (no doxycycline)
[4] = 2.5 µM, library screen: screen1, EWS-FLI1 expression: low (doxycycline-induced shRNA knockdown)
[5] = 0.103 µM, library screen: screen3, EWS-FLI1 expression: high (no doxycycline)
[6] = 0.103 µM, library screen: screen3, EWS-FLI1 expression: low (doxycycline-induced shRNA knockdown)
[7] = 0.25 µM, library screen: screen2, EWS-FLI1 expression: high (no doxycycline)
[8] = 0.25 µM, library screen: screen2, EWS-FLI1 expression: low (doxycycline-induced shRNA knockdown)
[9] = 0.308 µM, library screen: screen3, EWS-FLI1 expression: high (no doxycycline)
[10] = 0.308 µM, library screen: screen3, EWS-FLI1 expression: low (doxycycline-induced shRNA knockdown)
[11] = 0.926 µM, library screen: screen3, EWS-FLI1 expression: high (no doxycycline)
[12] = 0.926 µM, library screen: screen3, EWS-FLI1 expression: low (doxycycline-induced shRNA knockdown)
[13] = 2.5 µM, library screen: screen2, EWS-FLI1 expression: high (no doxycycline)
[14] = 2.5 µM, library screen: screen2, EWS-FLI1 expression: low (doxycycline-induced shRNA knockdown)
[15] = 2.8 µM, library screen: screen3, EWS-FLI1 expression: high (no doxycycline)
[16] = 2.8 µM, library screen: screen3, EWS-FLI1 expression: low (doxycycline-induced shRNA knockdown)
[17] = 8.3 µM, library screen: screen3, EWS-FLI1 expression: high (no doxycycline)
[18] = 8.3 µM, library screen: screen3, EWS-FLI1 expression: low (doxycycline-induced shRNA knockdown)
[19] = 25 µM, library screen: screen3, EWS-FLI1 expression: high (no doxycycline)
[20] = 25 µM, library screen: screen3, EWS-FLI1 expression: low (doxycycline-induced shRNA knockdown)
[21] = 0.025 µM, library screen: screen2, EWS-FLI1 expression: high (no doxycycline)
[22] = 0.025 µM, library screen: screen2, EWS-FLI1 expression: low (doxycycline-induced shRNA knockdown)
[23] = 25 µM, library screen: screen2, EWS-FLI1 expression: high (no doxycycline)
[24] = 25 µM, library screen: screen2, EWS-FLI1 expression: low (doxycycline-induced shRNA knockdown)

Row | Compound | cell viability (log2) [1] | cell viability (log2) [2] | cell viability (log2) [3] | cell viability (log2) [4] | cell viability (log2) [5] | cell viability (log2) [6] | cell viability (log2) [7] | cell viability (log2) [8] | cell viability (log2) [9] | cell viability (log2) [10] | cell viability (log2) [11] | cell viability (log2) [12] | cell viability (log2) [13] | cell viability (log2) [14] | cell viability (log2) [15] | cell viability (log2) [16] | cell viability (log2) [17] | cell viability (log2) [18] | cell viability (log2) [19] | cell viability (log2) [20] | cell viability (log2) [21] | cell viability (log2) [22] | cell viability (log2) [23] | cell viability (log2) [24]
1 | Cn1c(=O)[nH]c2nc[nH]c2c1=O | 0.0262 | 0.135 | 0.103 | 0.0812 | – | – | – | – | – | – | – | – | – | – | – | – | – | – | – | – | – | – | – | –
2 | S=c1nc[nH]c2nc[nH]c12 | -0.0045 | -0.00406 | -0.186 (active) | 0.0219 | 0.0192 | 0.0459 | 0.161 | 0.00291 | 0.144 | 0.158 | 0.0964 | 0.0595 | -0.00564 | 0.0787 | 0.036 | 0.0694 | -0.147 | 0.036 | -0.314 (active) | 0.056 | 0.182 | 0.0993 | -0.312 (active) | 0.0432
3 | O=C(/C=C/c1ccc(-c2cccc(Cl)c2)o1)c1ccco1 | 0.127 | 0.15 | 0.147 | 0.194 | – | – | – | – | – | – | – | – | – | – | – | – | – | – | – | – | – | – | – | –
4 | Nc1nc(=S)c2[nH]cnc2[nH]1 | 0.0575 | 0.137 | -0.318 (active) | 0.0456 | 0.132 | 0.0451 | 0.0679 | 0.0691 | 0.156 | 0.137 | 0.118 | 0.102 | -0.33 (active) | -0.0263 | 0.0258 | 0.111 | -0.323 (active) | 0.0181 | -0.834 (active) | 0.027 | 0.0835 | 0.0155 | -0.96 (active) | -0.163 (active)
5 | Cn1c(=O)c2[nH]cnc2n(C)c1=O | 0.0899 | 0.0721 | 0.127 | 0.0623 | 0.139 | 0.0982 | 0.105 and -0.0181 | 0.0369 and 0.0406 | 0.11 | 0.14 | 0.146 | 0.0819 | 0.259 and 0.0738 | 0.0969 and 0.00951 | 0.155 | 0.129 | 0.11 | 0.0762 | 0.117 | 0.0984 | – | – | – | –
6 | O=c1nc[nH]c2nc[nH]c12 | 0.00725 | -0.0191 | 0.152 | 0.0891 | – | – | – | – | – | – | – | – | – | – | – | – | – | – | – | – | – | – | – | –
